Assay results taken from ChEMBL document CHEMBL1961873, “Compounds: GSK PKIS; Assays: Nanosyn kinase panel” (2012).

Tests used:
[1] = system: Tyrosine-protein kinase ABL1 (Homo sapiens), P00519 [T315I]; conditions: at 1 µM
[2] = system: Tyrosine-protein kinase ABL1 (Homo sapiens), P00519 [Y253F]; conditions: at 0.1 µM
[3] = system: Tyrosine-protein kinase ABL1 (Homo sapiens), P00519 [Y253F]; conditions: at 1 µM
[4] = biological target: Tyrosine-protein kinase ABL1 (Homo sapiens) (UniProt P00519); conditions: at 0.1 µM
[5] = biological target: Tyrosine-protein kinase ABL1 (Homo sapiens) (UniProt P00519); conditions: at 1 µM
[6] = biological target: ALK tyrosine kinase receptor (Homo sapiens) (UniProt Q9UM73); conditions: at 0.1 µM
ALK tyrosine kinase receptor (Homo sapiens), sequence (Q9UM73 19-1620 limits assumed): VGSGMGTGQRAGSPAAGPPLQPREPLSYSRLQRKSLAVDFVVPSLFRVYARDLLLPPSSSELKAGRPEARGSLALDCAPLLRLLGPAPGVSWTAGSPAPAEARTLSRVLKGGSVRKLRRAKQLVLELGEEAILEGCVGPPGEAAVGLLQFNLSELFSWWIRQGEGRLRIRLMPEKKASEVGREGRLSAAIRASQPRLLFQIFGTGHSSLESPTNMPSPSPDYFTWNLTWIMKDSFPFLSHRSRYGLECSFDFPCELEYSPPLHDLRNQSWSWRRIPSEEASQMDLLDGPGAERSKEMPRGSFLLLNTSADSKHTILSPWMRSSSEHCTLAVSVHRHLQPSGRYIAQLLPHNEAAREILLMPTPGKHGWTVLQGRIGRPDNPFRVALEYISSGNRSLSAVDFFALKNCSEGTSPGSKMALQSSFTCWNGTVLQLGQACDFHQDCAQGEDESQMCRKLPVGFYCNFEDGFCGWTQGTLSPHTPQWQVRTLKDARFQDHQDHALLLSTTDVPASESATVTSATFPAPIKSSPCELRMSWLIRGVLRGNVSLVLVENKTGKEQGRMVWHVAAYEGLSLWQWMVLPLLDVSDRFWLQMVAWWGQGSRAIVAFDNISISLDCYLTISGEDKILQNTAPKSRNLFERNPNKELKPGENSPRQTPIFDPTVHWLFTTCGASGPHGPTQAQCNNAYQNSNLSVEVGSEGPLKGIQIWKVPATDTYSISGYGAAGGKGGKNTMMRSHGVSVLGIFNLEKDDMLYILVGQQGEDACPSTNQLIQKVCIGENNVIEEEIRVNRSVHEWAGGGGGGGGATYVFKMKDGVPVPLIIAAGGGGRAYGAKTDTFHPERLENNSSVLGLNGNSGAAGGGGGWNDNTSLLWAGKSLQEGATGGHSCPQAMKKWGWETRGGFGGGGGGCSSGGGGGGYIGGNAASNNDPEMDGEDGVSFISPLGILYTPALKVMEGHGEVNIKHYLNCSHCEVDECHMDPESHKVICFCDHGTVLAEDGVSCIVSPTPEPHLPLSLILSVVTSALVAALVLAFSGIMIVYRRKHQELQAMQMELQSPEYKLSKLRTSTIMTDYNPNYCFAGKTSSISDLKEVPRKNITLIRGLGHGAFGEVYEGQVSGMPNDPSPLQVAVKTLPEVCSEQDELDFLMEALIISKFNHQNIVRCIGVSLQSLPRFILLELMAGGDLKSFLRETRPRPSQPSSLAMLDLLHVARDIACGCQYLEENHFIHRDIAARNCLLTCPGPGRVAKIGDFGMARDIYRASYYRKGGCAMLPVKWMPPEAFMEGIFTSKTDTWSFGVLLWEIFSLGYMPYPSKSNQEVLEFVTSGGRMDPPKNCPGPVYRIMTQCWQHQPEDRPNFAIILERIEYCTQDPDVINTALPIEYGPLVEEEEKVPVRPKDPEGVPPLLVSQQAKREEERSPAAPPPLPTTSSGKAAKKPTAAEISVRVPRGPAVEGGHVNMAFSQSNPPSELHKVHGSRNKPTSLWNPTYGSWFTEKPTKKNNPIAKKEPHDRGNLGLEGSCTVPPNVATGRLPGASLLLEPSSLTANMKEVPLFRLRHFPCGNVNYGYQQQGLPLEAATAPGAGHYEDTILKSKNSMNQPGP

[7] = biological target: ALK tyrosine kinase receptor (Homo sapiens) (UniProt Q9UM73); conditions: at 1 µM
[8] = biological target: Tyrosine-protein kinase ABL2 (Homo sapiens) (UniProt P42684); conditions: at 0.1 µM
[9] = biological target: Tyrosine-protein kinase ABL2 (Homo sapiens) (UniProt P42684); conditions: at 1 µM
[10] = biological target: Tyrosine-protein kinase receptor UFO (Homo sapiens) (UniProt P30530); conditions: at 0.1 µM
Tyrosine-protein kinase receptor UFO (Homo sapiens), sequence (P30530 whole entry): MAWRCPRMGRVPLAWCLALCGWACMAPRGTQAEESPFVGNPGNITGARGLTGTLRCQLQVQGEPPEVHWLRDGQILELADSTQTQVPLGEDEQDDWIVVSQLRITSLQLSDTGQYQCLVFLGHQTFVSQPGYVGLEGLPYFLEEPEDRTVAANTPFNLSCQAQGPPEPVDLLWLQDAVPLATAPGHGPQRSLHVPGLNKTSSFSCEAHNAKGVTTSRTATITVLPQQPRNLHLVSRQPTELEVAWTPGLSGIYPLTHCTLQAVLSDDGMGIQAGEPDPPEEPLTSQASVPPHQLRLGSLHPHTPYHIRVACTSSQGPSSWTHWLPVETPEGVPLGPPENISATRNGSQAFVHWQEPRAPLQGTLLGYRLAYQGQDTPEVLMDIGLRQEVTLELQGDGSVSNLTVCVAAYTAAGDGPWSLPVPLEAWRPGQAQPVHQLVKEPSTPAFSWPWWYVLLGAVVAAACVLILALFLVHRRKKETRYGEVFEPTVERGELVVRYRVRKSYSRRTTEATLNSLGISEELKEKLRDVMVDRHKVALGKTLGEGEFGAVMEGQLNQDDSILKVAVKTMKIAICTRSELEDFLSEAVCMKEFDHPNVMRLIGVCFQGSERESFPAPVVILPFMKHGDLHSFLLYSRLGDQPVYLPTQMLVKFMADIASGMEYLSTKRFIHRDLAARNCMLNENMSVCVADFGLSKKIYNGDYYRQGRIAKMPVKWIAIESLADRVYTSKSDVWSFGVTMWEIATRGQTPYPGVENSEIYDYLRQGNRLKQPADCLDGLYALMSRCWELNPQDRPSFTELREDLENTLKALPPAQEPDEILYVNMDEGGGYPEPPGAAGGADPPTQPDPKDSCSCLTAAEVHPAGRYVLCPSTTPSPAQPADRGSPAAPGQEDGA

[11] = biological target: Tyrosine-protein kinase Blk (Homo sapiens) (UniProt P51451); conditions: at 0.1 µM
Tyrosine-protein kinase Blk (Homo sapiens), sequence (P51451 2-505 limits assumed): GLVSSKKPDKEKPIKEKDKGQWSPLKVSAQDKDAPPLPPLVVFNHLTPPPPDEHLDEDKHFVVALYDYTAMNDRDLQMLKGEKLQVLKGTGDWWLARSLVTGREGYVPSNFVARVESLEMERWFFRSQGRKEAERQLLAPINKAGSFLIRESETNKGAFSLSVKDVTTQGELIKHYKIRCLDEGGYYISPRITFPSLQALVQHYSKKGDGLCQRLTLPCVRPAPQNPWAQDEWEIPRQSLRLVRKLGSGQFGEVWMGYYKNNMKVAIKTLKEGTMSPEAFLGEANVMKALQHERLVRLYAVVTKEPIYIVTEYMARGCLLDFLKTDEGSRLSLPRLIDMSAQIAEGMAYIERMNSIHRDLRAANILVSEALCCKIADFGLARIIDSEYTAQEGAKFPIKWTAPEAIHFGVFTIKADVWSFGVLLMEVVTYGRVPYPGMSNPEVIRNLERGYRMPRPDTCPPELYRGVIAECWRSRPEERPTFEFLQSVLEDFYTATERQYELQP

[12] = biological target: Tyrosine-protein kinase Blk (Homo sapiens) (UniProt P51451); conditions: at 1 µM
[13] = biological target: T1, Cytoplasmic tyrosine-protein kinase BMX (Homo sapiens) (UniProt P51813); conditions: at 0.1 µM
T1 sequence (whole entry): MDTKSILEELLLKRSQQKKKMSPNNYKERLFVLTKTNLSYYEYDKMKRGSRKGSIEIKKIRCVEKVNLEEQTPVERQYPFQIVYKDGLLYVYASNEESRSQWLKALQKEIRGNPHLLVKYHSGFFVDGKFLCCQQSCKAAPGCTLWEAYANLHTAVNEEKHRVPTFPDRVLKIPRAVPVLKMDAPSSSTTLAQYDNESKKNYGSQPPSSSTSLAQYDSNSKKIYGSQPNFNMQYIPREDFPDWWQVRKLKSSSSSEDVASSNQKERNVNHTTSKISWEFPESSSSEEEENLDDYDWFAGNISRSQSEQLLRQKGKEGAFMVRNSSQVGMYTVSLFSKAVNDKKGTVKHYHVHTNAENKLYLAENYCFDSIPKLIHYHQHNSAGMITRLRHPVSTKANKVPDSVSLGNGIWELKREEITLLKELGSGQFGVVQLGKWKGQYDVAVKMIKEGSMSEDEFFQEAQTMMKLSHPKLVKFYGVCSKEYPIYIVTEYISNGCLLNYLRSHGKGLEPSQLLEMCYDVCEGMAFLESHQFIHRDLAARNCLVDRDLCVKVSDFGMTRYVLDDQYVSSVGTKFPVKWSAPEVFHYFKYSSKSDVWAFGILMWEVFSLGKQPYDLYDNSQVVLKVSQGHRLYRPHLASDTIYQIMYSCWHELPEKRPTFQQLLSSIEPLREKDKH

[14] = biological target: T1, Cytoplasmic tyrosine-protein kinase BMX (Homo sapiens); conditions: at 1 µM
[15] = biological target: Protein-tyrosine kinase 6 (Homo sapiens) (UniProt Q13882); conditions: at 0.1 µM
Protein-tyrosine kinase 6 (Homo sapiens), sequence (Q13882 whole entry, looked up): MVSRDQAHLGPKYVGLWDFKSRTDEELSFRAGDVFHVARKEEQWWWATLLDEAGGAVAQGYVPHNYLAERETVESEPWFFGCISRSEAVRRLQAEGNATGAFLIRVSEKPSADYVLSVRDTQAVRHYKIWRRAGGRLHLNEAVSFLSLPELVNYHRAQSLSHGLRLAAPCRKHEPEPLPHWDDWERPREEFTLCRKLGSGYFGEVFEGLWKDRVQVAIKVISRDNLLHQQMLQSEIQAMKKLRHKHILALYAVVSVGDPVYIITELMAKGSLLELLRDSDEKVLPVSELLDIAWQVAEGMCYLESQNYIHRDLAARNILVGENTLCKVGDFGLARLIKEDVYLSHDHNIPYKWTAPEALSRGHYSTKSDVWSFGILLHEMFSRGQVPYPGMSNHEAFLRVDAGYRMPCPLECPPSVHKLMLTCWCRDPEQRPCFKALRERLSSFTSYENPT

[16] = biological target: Protein-tyrosine kinase 6 (Homo sapiens) (UniProt Q13882); conditions: at 1 µM
[17] = biological target: Tyrosine-protein kinase BTK (Homo sapiens) (UniProt Q06187); conditions: at 0.1 µM
Tyrosine-protein kinase BTK (Homo sapiens), sequence (Q06187 whole entry): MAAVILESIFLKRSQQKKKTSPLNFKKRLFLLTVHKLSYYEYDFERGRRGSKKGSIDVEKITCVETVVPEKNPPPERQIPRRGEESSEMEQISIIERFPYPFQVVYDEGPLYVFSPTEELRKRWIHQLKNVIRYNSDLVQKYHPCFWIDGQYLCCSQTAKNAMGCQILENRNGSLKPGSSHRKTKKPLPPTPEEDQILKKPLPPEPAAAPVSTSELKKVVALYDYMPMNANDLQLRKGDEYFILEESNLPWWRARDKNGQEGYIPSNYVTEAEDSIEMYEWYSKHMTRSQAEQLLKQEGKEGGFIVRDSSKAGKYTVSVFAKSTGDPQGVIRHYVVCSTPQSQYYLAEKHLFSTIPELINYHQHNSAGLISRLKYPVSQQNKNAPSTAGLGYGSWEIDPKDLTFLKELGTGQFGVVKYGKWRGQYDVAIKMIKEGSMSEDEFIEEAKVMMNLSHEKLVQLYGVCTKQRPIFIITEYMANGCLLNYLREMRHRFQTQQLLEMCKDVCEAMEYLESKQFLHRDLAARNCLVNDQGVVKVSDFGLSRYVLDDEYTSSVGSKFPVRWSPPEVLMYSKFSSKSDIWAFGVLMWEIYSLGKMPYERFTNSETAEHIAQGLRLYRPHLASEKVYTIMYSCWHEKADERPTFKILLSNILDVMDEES

[18] = biological target: Tyrosine-protein kinase BTK (Homo sapiens) (UniProt Q06187); conditions: at 1 µM
[19] = biological target: Tyrosine-protein kinase CSK (Homo sapiens) (UniProt P41240); conditions: at 0.1 µM;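 also: value given is the averaged percent inhibition of CSK kinase activity, from the GSK PKIS kinase inhibitor set screening panel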
Tyrosine-protein kinase CSK (Homo sapiens), sequence (P41240 2-450 limits assumed): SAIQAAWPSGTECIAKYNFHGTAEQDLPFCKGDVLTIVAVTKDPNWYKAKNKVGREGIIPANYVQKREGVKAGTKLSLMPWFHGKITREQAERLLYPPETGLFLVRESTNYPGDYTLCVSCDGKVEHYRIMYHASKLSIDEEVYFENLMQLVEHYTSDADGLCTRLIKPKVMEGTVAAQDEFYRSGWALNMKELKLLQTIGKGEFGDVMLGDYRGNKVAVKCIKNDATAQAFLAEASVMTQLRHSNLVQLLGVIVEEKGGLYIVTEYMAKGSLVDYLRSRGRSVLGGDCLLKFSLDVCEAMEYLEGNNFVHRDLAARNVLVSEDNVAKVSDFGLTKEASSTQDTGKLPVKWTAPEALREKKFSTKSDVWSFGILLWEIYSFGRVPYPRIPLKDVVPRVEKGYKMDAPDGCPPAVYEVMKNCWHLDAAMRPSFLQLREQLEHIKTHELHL

[20] = biological target: Tyrosine-protein kinase receptor UFO (Homo sapiens) (UniProt P30530); conditions: at 1 µM

Row | SMILES | inhibition [1] | inhibition [2] | inhibition [3] | inhibition [4] | inhibition [5] | inhibition [6] | inhibition [7] | inhibition [8] | inhibition [9] | inhibition [10] | inhibition [11] | inhibition [12] | inhibition [13] | inhibition [14] | inhibition [15] | inhibition [16] | inhibition [17] | inhibition [18] | inhibition [19] | inhibition [20]
1 | COc1cc2ncnc(Nc3ccc(C)c(O)c3)c2cc1OC | 68.2% | 53.7% | 89.5% | 36.1% | 78.5% | 4.66% | 13.8% | 15.8% | 65.2% | -6.97% | 7.68% | 49% | 6.28% | 13% | 17.5% | 65.5% | 0.81% | 15.9% | 5.1% | –
2 | N#Cc1cccc(Nc2nccc(-c3cnn4ncccc34)n2)c1 | 34.2% | 12.6% | 49.8% | 13.6% | 47.5% | 4.04% | 18.7% | 11.9% | 44.3% | -0.03% | 5.38% | 26.5% | 4.87% | 39.7% | 5.32% | 23.5% | 2.23% | 5.13% | 5.02% | 33.8%
3 | Cc1cc(Cl)cc2c1NC(=O)C2=NNc1ccc(S(N)(=O)=O)cc1 | 4.99% | 3.5% | 6.19% | 2.11% | 7.99% | 0.72% | 1.88% | 3.13% | 7.59% | -3.23% | 1.98% | 1.63% | 3.4% | 2.55% | -0.72% | 1.77% | 2.48% | 0.33% | -0.78% | -2.47%
4 | COC(=O)Nc1nc2cc(Oc3ccc(NC(=O)Nc4cccc(Br)c4)cc3)ccc2[nH]1 | 44.6% | 7.87% | 16.5% | 6.66% | 19% | 2.06% | 3.65% | 16.1% | 34.4% | -0.21% | 3.1% | 2.8% | 2.76% | 1.32% | 3.81% | 4.63% | 1.15% | 0.55% | 7.57% | 9.52%
5 | COc1cccc(-n2nc(C)c3c(N/N=C(\C)c4ccncc4)ncnc32)c1 | -0.56% | 1.07% | 4.85% | 3.36% | 9.11% | 0.43% | 1.35% | -0.17% | 5.82% | -2.14% | -0.21% | 1.02% | 1.51% | 3.74% | -1.24% | -0.15% | 0.11% | -0.4% | -0.83% | 0.56%
6 | O=C1Nc2ccccc2/C1=C/Nc1ccc2[nH]c(=O)[nH]c2c1 | 23.7% | 9.65% | 23.3% | 8.95% | 25.8% | 2.88% | 16.4% | 7.75% | 19.4% | -8.65% | 7.96% | 33% | 5.38% | 7.7% | 4.56% | 8.06% | 0.87% | 4.29% | 6.52% | –
7 | Cc1cc(-c2ccccn2)cc(C)c1/C=C/c1cncc(-c2nn[nH]n2)c1 | 1.41% | 0.95% | 5.04% | 7.78% | 13% | 3.44% | 5.05% | 5.89% | 20.2% | -5.03% | 5.71% | 33.4% | 1.6% | 31.2% | 9.43% | 51% | 2.43% | 0.75% | 1.73% | -1.94%
8 | CCOc1nccc2c1nc(-c1nonc1N)n2CC | 6.12% | 1.56% | 6.81% | 4.96% | 14.6% | 2.69% | 5.24% | 3.48% | 11.2% | 0.71% | 3.42% | 2.55% | 1.6% | 1.81% | 0.8% | 2.85% | 1.49% | 2.44% | 3.08% | -0.05%
9 | Cc1ccc(O)cc1Nc1ccnc2ccc(S(C)(=O)=O)cc12 | 18.4% | 94.9% | 96.8% | 81.3% | 85.5% | 2.56% | 8.35% | 80.8% | – | -7.59% | 42.8% | 91.4% | 76.5% | 93.2% | 95.3% | 103% | 63.8% | 77.3% | 70.3% | –
10 | Nc1ccc(C#Cc2cncnc2Nc2ccc(OCc3cccc(F)c3)c(Cl)c2)cc1 | 1.84% | 1.89% | 2.12% | 3.72% | 4% | 3.7% | 3.34% | 3.43% | 4.12% | -4.2% | 2.28% | 3.41% | 4.02% | 2.63% | 0.17% | 4.63% | -0.24% | 1.11% | -1.23% | -3.04%
11 | OCc1ccc(-c2nc(-c3ccccn3)c(-c3ccc4c(c3)OCO4)[nH]2)cc1 | 0.39% | 4.74% | 4.83% | 8.07% | 12.3% | 3.63% | 8.19% | 5.94% | – | -6.62% | 3.13% | 5.92% | -2.19% | 4.67% | 4.49% | 5.07% | 3.02% | 3.51% | 3.92% | -3.37%
12 | CN(C)C(=O)O[C@H]1CN[C@H](C#Cc2cc3ncnc(Nc4ccc(OCc5cccc(F)c5)c(Cl)c4)c3s2)C1 | 1.25% | 4.89% | 4.19% | 3.76% | 8.35% | 2.82% | 5.03% | 3.49% | 6.24% | -3.4% | 2.47% | 4.23% | -3.39% | 3.3% | 5.52% | 4.14% | -1.08% | 0.74% | 0.6% | -1.68%
13 | COC(=O)c1ccc2c(c1)C(=Cc1cc(Br)c(O)c(Br)c1)C(=O)N2 | 2.87% | 2.56% | 15.9% | 7.83% | 21.2% | 5.2% | 15% | 5.66% | 15.4% | -5.02% | 3.19% | 11.6% | 3.04% | 7.64% | 2.4% | 6.95% | -1.29% | 0.81% | -0.27% | -4.28%
14 | NS(=O)(=O)c1ccc(Nc2cc(-c3cccc(O)c3)n[nH]2)cc1 | 7.24% | 6.94% | 11.8% | 5.23% | 11.4% | 3.58% | 7.98% | 5.93% | 6.81% | – | 3.31% | 6.67% | -0.08% | 4.72% | 4.78% | 6.34% | -0.39% | 0.41% | 4.63% | -5.6%
